Reference: PubChem BioAssay (NCATS)
Inconclusive results are not listed. Activity calls are given as the source filed them. Unless noted, the call rests on the fitted dose curve; in most records, active means well fitted curve in the direction sought with a large enough effect; inconclusive means small, poorly fitted or top-dose-only effect, or another doubt; inactive means no such curve, though single readings can be large; an effect the other way counts as inactive or inconclusive.

Assays:
[1] = target: Aldehyde dehydrogenase, mitochondrial (Homo sapiens) (UniProt P05091); assay: qHTS for Inhibitors of the Aldehyde Dehydrogenase Family (ALDH2) Confirmatory screens (AID 2061303; active means well fitted inhibition curve with a large enough effect; title and protocol of this record describe different tests; further: nearly all actives have a fitted effect of over 45% in size; further: potency means the concentration at half of the fitted maximal effect)
[2] = target: Aldehyde dehydrogenase, mitochondrial (Homo sapiens) (UniProt P05091); assay: qHTS for Inhibitors of the Aldehyde Dehydrogenase Family (ALDH2) Primary screen (AID 2061308); further: nearly all actives have a fitted effect of over 55% in size; further: potency means the concentration at half of the fitted maximal effect
[3] = target: Retinaldehyde dehydrogenase 3 (Homo sapiens) (UniProt P47895); assay: qHTS for Inhibitors of the Aldehyde Dehydrogenase Family (ALDH1A3) Confirmatory screens (AID 2061311); further: nearly all actives have a fitted effect of over 60% in size; further: potency means the concentration at half of the fitted maximal effect
[4] = target: Retinal dehydrogenase 2 (Homo sapiens) (UniProt O94788); assay: qHTS for Inhibitors of the Aldehyde Dehydrogenase Family (ALDH1A2) Confirmation screens (AID 2061314); further: nearly all actives have a fitted effect of over 65% in size; further: potency means the concentration at half of the fitted maximal effect
[5] = target: Retinaldehyde dehydrogenase 3 (Homo sapiens) (UniProt P47895); assay: qHTS for Inhibitors of the Aldehyde Dehydrogenase Family (ALDH1A3) Primary screen (AID 2061315)
[6] = target: Aldehyde dehydrogenase 1A1 (Homo sapiens) (UniProt P00352); assay: qHTS for Inhibitors of the Aldehyde Dehydrogenase Family (ALDH1A1) Confirmatory screens (AID 2061316); further: nearly all actives have a fitted effect of over 65% in size; further: potency means the concentration at half of the fitted maximal effect
[7] = BET inhibitor-based combinations targeting novel dependencies in MECOM-rearranged (r) AML: OCI-AML3 cell line (AID 2202232); settings: Potency: OCI-AML3 viability; further: potency means the concentration at half of the fitted maximal effect; nearly all actives have a fitted effect of over 35% in size
Procedure, shortened: (§1)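 A 48 hr incubation preceded viability reading by CellTiter-Glo, with 15 min room-temperature development. Dose series had 11 points; normalization used DMSO and empty wells; AUC was computed and mean-centered per line as Z-AUC.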

[8] = BET inhibitor-based combinations targeting novel dependencies in MECOM-rearranged (r) AML: MV-4-11 cell line (AID 2202233); further: potency means the concentration at half of the fitted maximal effect; nearly all actives have a fitted effect of over 45% in size
Procedure, shortened: (§2)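 Each compound is tested in an 11-point concentration series against 500 seeded cells/well for 48 hr. The luminescent viability signal is normalized to DMSO and blank wells, then reduced to AUC and a cell-line-centred Z-AUC.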

[9] = BET inhibitor-based combinations targeting novel dependencies in MECOM-rearranged (r) AML: HNT-34 cell line (AID 2202234); further: potency means the concentration at half of the fitted maximal effect; nearly all actives have a fitted effect of over 35% in size
Procedure, shortened: as §2

[10] = BET inhibitor-based combinations targeting novel dependencies in MECOM-rearranged (r) AML: UCSD-AML1 cell line (AID 2202235); further: potency means the concentration at half of the fitted maximal effect; nearly all actives have a fitted effect of over 40% in size
Procedure, shortened: as §2

[11] = BET inhibitor-based combinations targeting novel dependencies in MECOM-rearranged (r) AML: AML-194 cell line (AID 2202237; further: potency means the concentration at half of the fitted maximal effect; nearly all actives have a fitted effect of over 40% in size)
Procedure, shortened: as §1

Measured: Potency

NC(=O)C1CCN(c2ncc(-c3cccc(N4CCOCC4)c3)s2)CC1
inactive: [1] | [2] | [3] | [4] | [5]
active: [6] 6.34 µM

CCOC(=O)C1CCN(c2nc(-c3ccc(Br)cc3)cs2)CC1
inactive: [1] | [2] | [3] | [4] | [5] | [6]

CCc1nc2c(sc3nc4c(cc32)COC(C)(C)C4)c(=O)n1Cc1ccco1
inactive: [2]
active: [1] 6.34 µM | [3] 7.98 µM | [4] 7.12 µM | [6] 0.634 µM

NC(=O)C1CCN(c2nc(-c3ccc4c(c3)OCCO4)cs2)CC1
inactive: [1] | [2] | [4] | [5]

COc1ccc(C2Nc3ccccc3C(=O)N2Cc2ccccc2)cc1COc1ccc(F)cc1 (stereo unspecified)
inactive: [1] | [2] | [5] | [6]
active: [4] 15.9 µM

COc1ccc(C2Nc3ccccc3C(=O)N2Cc2ccccc2)cc1COc1ccc(C)cc1 (stereo unspecified)
inactive: [2] | [5]
active: [1] 3.98 µM | [4] 5.65 µM

Cc1ccc(-c2no[n+]([O-])c2C#N)cc1
inactive: [1] | [2] | [3] | [5]

S=C(Nc1ccccn1)c1ccccn1
active: [1] 28.3 µM | [2] 11.2 µM | [3] 6.34 µM | [6] 5.65 µM

Cc1nnc(CN(C)c2ncnc3ccc(-c4ccc5c(c4)OCO5)cc23)o1
inactive: [1] | [2] | [5]
active: [3] 20.1 µM | [6] 14.2 µM

Cc1noc(C)c1N[S+](=O)([O-])c1ccc(NC(=O)Cc2ccc(Cl)c(Cl)c2)cc1
inactive: [2] | [5]
active: [1] 7.08 µM | [3] 6.31 µM

CC(C)(C)Nc1nc(C#N)nc(Nc2ccccc2)n1
inactive: [1] | [2] | [3] | [5] | [6]

O=c1[nH]c(CN2CCOCC2)nc2sc3c(c12)CCC3
inactive: [1] | [2] | [5] | [6]
active: [3] 11.3 µM

O=C(O)CN1C(=O)N/C(=C\c2cccn2-c2ccc(P(=O)(O)O)cc2)C1=O
active: [6] 7.98 µM
inactive: [1] | [2] | [3] | [5]

O=[S+]([O-])(NCC#CCSc1nnc(-c2cccc3ccccc23)o1)c1ccc(F)cc1
inactive: [1] | [2] | [4] | [5]

Cc1nc(NCc2ccc(-c3cccnc3)cc2)c2ccccc2n1
inactive: [1] | [2] | [4] | [5] | [6]

O=S1(=O)CCN(Cc2cc(NCC3CCOCC3)c3[nH]c(-c4ccccc4)cc3c2)CC1
active: [3] 11.3 µM
inactive: [1] | [2] | [6]

CN(C)c1cccc(-c2csc(N3CCC(C(N)=O)CC3)n2)c1
inactive: [2] | [5]
active: [1] 12.7 µM | [3] 12.7 µM | [6] 11.3 µM

N#Cc1c(-c2cccc(O)c2)no[n+]1[O-]
active: [4] 2.52 µM
inactive: [1] | [2] | [5]

N#CNC(=O)c1ccc(-n2cccc2/C=C2\NC(=O)N(CC(=O)Nc3cccc(F)c3)C2=O)cc1
inactive: [1] | [2] | [3] | [5] | [6]

[O-][n+]1onc(-c2ccccc2)c1/C=N/O
inactive: [1] | [2] | [4] | [5] | [6]

Cc1cc(C)nc(NC(=S)N2CCN(c3cncc4ccccc34)CC2)c1
active: [3] 22.5 µM | [6] 5.65 µM
inactive: [1] | [2] | [5]

Cc1ccc(OCCn2c(CCNC(=O)c3cccc(N)c3)nc3ccccc32)cc1
inactive: [1] | [2] | [4] | [5] | [6]

CNc1oc(-c2ccc3c(c2)OCCO3)nc1C#N
inactive: [1] | [2] | [4] | [5]

c1cn2cc(-c3ccc4cn[nH]c4c3)nc(Nc3ccc(N4CCOCC4)cc3)c2n1
inactive: [1] | [2] | [3] | [5] | [6]
active: [7] 5.25 µM | [8] 1.66 µM | [9] 4.17 µM | [10] 10.5 µM | [11] 1.32 µM

COc1ccc(C2Nc3ccccc3C(=O)N2Cc2cccnc2)cc1COc1ccc(NC(C)=O)cc1 (stereo unspecified)
active: [1] 15.8 µM | [4] 10.1 µM
inactive: [2] | [5]

Cc1noc(C)c1-c1ccc2ncnc(NCc3ccc(F)cc3)c2c1
active: [1] 12.6 µM | [3] 12.6 µM | [6] 20.1 µM
inactive: [2] | [5]

Cc1ccc(-c2cc(C(=O)Nc3cccc(S(N)(=O)=O)c3)c3ccccc3n2)cc1C
inactive: [1] | [2] | [4] | [5]
